The assay relates to primary human hepatic stellate cells (donor 1). Put plainly: scaled lipid accumulation score (0 = DMSO-like, 1 = nortriptyline-like); higher = stronger HSC inactivation (lipid re-accumulation), active = hit call of the paper. As to conditions: 48 h.
Where [1] appears, read: library stock concentration: 10 mM.
Setting [2] is: library stock concentration: 80 uM.
The mark [3] stands for this setting: library stock concentration: 400 uM.
The mark [4] stands for this setting: library stock concentration: 1 mM.
Where [5] appears, read: library stock concentration: 2 mM.
[6] abbreviates: library stock concentration: 3.33 mM.

“And” between values parts separate entries of the source, which are not always exact repeats. Equal entries are not always repeated. In all, about 5,800 compounds went through this assay and about 620 (11%) showed activity. For the sample, actives were picked, then their nearest neighbours and some compounds at random. A number with no mark means an inactive call.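 Rule for the calls: active = score above a cut-off or among the top three wells of a plate; in these data no inactive exceeds 0.85.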

Regarding `O=C(O)[C@H]1NCCC[C@H]1C(=O)O`, the “scaled lipid accumulation score” value under setting [1] is at most 0.
With `C[S+]([O-])c1ccc(-c2nc(-c3ccc(F)cc3)c(-c3ccncc3)[nH]2)cc1` (configuration not stated), the “scaled lipid accumulation score” value was 0.004 under setting [2]; ≤ -0.009 and ≤ -0.005 under setting [3]; at most 0 under setting [4]; 0.017 and ≤ -0.005 under setting [5]; at most 0 under setting [6]; at most -0.012 (library stock concentration: 13.2 mM).
Consider `CCCCCC=CC=CC(O)CCCCCCCC(=O)OCC(COC(=O)CCCCCCCC=CC=CC(O)CCCCC)OC(=O)CCCCCCCC=CC=CC(O)CCCCC` (configuration not stated) [Hydroxy Linoleins], for which the “scaled lipid accumulation score” value under setting [4] is 0.061.
Consider `N#CCNC(=O)c1ccc(-c2ccnc(Nc3ccc(N4CCOCC4)cc3)n2)cc1` [Momelotinib (CYT387) (0.4 mM)], for which the “scaled lipid accumulation score” value under setting [3] was at most -0.005.
On to `N#CCNC(=O)c1ccc(-c2ccnc(Nc3ccc(N4CCOCC4)cc3)n2)cc1` [listing 1 of 2 here], for which the “scaled lipid accumulation score” value reads like this: under setting [2], at most -0.009; under setting [3], 0.038; under setting [5], at most -0.009; under setting [1], 0.768.
As for `O=C(Nc1ccc(-c2ccnc(Nc3ccc(N4CCOCC4)cc3)n2)cc1)[C@@H]1CCCN1`, the “scaled lipid accumulation score” value under setting [1] was 1.06 (active).
With `O=C(Nc1ccc(-c2ccnc(Nc3ccc(N4CCOCC4)cc3)n2)cc1)C1CCCN1` (configuration not stated), the “scaled lipid accumulation score” value under setting [2] was at most 0; the “scaled lipid accumulation score” value under setting [3] is 0.007; the “scaled lipid accumulation score” value under setting [5] was 0.036; the “scaled lipid accumulation score” value under setting [6] was 0.063; the “scaled lipid accumulation score” value under setting [1] is 0.662.
Take `N#CCNC(=O)c1ccc(-c2ccnc(Nc3ccc(N4CCOCC4)cc3)n2)cc1` [listing 2 of 2 here]: the “scaled lipid accumulation score” value is 1.05 (active) under setting [6] and 0.922 (active) under setting [1].
For the compound `c1ccc2c(Oc3nc(Nc4ccc(N5CCOCC5)cc4)c4ncn(C5CCCCC5)c4n3)cccc2c1` [Purmorphamine], the “scaled lipid accumulation score” value runs as follows: under setting [4], at most 0; under setting [6], at most 0; under setting [1], 0.032.
On to `N#CCNC(=O)c1ccc(-c2ccnc(Nc3ccc(N4CCOCC4)cc3)n2)cc1` [Momelotinib (CYT387) (2 mM)], for which the “scaled lipid accumulation score” value under setting [5] was 0.858 (active).
As for `N#CCNC(=O)c1ccc(-c2ccnc(Nc3ccc(N4CCOCC4)cc3)n2)cc1` [Momelotinib (CYT387) (10 mM)], the “scaled lipid accumulation score” value under setting [1] is 0.945 (active).
Turning to `CC1=C(/C=C/C(=C/C=C/C(C)=C/C(=O)O)c2ccc(C)cc2)C(C)(C)CCC1`, the “scaled lipid accumulation score” value under setting [1] was at most -0.001.
Regarding `CCCCCC=CCC=CCC=CCCCCCCC(=O)OC` [Dihomo-.gamma.-Linolenic Acid methyl ester], the “scaled lipid accumulation score” value under setting [4] is 0.037.
Take `CC(C)CC(N)=O` [Isovaleramide]: the “scaled lipid accumulation score” value is, setting by setting: under setting [6], at most 0; under setting [1], at most -0.001.
In the case of `CC(C)CC(N)=O`, the “scaled lipid accumulation score” value under setting [1] was 0.291.
For the compound `Cc1ncc2ccccc2c1C#N` [4-Cyano-3-methylisoquinoline], under setting [6], the “scaled lipid accumulation score” value is at most 0.
